Reference: PubChem BioAssay (NCATS)
Results filed as inconclusive are left out. Entries that show only a call come without a potency. The source made the active and inactive calls. Calls come from the whole dose curve; as a rule, active = well fitted inhibition curve with a large enough effect; inconclusive = small, poorly fitted or top-dose-only effect; inactive = flat fitted curve, though single readings scatter.

target: Aldehyde dehydrogenase, mitochondrial (Homo sapiens) (UniProt P05091); test: qHTS for Inhibitors of the Aldehyde Dehydrogenase Family (ALDH2) Primary screen (AID 2061308); details: ALDH2 enzyme inhibition qHTS, 1536-well; series mostly up to 56 µM; note: nearly all actives have a fitted effect of over 55% in size

| Structure (SMILES) | Potency |
| --- | --- |
| Cc1c(P(=S)(c2ccccc2)c2ccccc2)[n+]2ccccc2n1Cc1ccccc1 | inactive |
| CCOc1ccc(CCNC(=O)c2cccc(C(=O)c3ccccc3)c2)cc1OCC | inactive |
| O=C(CN1C(=O)N/C(=C\c2cn(-c3cccc(C(=O)O)c3)cn2)C1=O)Nc1ccc(Cl)cc1 | inactive |
| O=S1(=O)N=C(Oc2ccccc2C(F)(F)F)c2ccccc21 | inactive |
| O=S(=O)(Nc1ccc(C2CCNCC2)cc1)c1ccc(NCc2cccc(Cl)c2O)cc1 | inactive |
| CC1=CCC(O)C2(C)CCC3C(C)C(=O)OC3C12 (configuration not stated) | inactive |
| C[S+](=O)([O-])c1ccc(-c2ccc(=O)n(CC(=O)NCCc3ccccc3)n2)cc1 | inactive |
| O=C(Nc1ccccc1)Nc1ccccc1 | inactive |
| COc1ccc(NC(=O)c2cnn3c(C)cc(C)nc23)cc1F | inactive |
| O=[S+]([O-])(c1ccc2c(c1)OCCO2)N1CCN([S+](=O)([O-])c2c(F)cc(F)cc2Br)CC1 | inactive |
| COc1cc(Nc2nc(-c3ccncc3)nc3ccccc23)ccc1F | inactive |
| COc1cc(O)c(C(CC(=O)N2CCC[C@@H](C)C2)c2ccc3c(c2)OCO3)c(OC)c1 (some centres not stated) | inactive |
| c1ccc(OCc2nnc3n2N=C(c2ccccc2)CS3)cc1 | inactive |
| CCN(CCc1cn(C)cn1)c1ncnc2ccc(-c3ccc4c(c3)OCO4)cc12 | inactive |
| O=C(Cc1ccccc1)NC(c1ccco1)c1cc(Cl)c2cccnc2c1O (configuration not stated) | inactive |
| Cc1cc(C)nc(NC(=S)N2CCN(c3ncccc3C#N)CC2)c1 | inactive |
| CC(=O)NCc1cc(Cl)c2cccnc2c1O | inactive |
